Most compounds without a hit are left out; they make up all but 18% or so of the library.
TDP1 cell CPT = growth inhibition of DT40 Tdp1-/-;hTDP1 cells with camptothecin (screen for TDP1 inhibitors) | 12% of 420,000 active | chicken DT40 Tdp1-/-;hTDP1 cells + 20 nM CPT, ATP luminescence, 48 h | Potency, µM (doses to about 46.2 µM), most hits filed as inhibitors; note: nearly all actives have a fitted effect of over 55% in size
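Chicken DT40 Tdp1-/- cells complemented with human TDP1, 400 cells/well, exposed to compounds plus 20 nM camptothecin for at least 48 h at 37 C; viability read as ATP content by CellTiter-Glo luminescence.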
TDP1 inh = inhibitors of human tyrosyl-DNA phosphodiesterase TDP1 | AID 485290 | 0.28% of 350,000 active | recombinant TDP1, AlphaScreen DNA substrate cleavage | Potency, µM (series often up to 130 µM), actives largely listed as inhibitors; note: nearly all actives have a fitted effect of over 40% in size
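E. coli-derived human Tdp1, 1 nM final. Cpd preinc 15 min RT; substrate 15 nM final, 5 min RT; AS bead mix 10 ug/ml final, 10 min RT. Signal loss = tyrosine-FITC cleavage. No-enzyme wells = max signal.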
DT40 TDP1 no CPT = qHTS for Inhibitors of human tyrosyl-DNA phosphodiesterase 1 (TDP1): qHTS in cells in absence of CPT; DT40 Tdp1-/- hTDP1 cells, no CPT, ATP luminescence, 48 h; 15% of 420,000 active; Potency, µM (series often up to 46.2 µM), usual class: inhibitors; note: nearly all actives have a fitted effect of over 55% in size
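Stably hTDP1-transfected Tdp1-null chicken DT40 cells were treated with library compounds minus camptothecin and grown for at least 48 hr at 37 °C, after which cellular ATP was quantified by luminescence.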
PLK1 PBD block = inhibitors of human PLK1 polo-box domain binding; 2.8% of 360,000 active; Potency, µM, actives largely listed as inhibitors; Plk1 PBD binding of FITC phosphopeptide, fluorescence polarization; note: series mostly up to about 57 µM; nearly all actives have a fitted effect of over 65% in size
Target sequence (P53350 whole entry, looked up, the tested form may be a part): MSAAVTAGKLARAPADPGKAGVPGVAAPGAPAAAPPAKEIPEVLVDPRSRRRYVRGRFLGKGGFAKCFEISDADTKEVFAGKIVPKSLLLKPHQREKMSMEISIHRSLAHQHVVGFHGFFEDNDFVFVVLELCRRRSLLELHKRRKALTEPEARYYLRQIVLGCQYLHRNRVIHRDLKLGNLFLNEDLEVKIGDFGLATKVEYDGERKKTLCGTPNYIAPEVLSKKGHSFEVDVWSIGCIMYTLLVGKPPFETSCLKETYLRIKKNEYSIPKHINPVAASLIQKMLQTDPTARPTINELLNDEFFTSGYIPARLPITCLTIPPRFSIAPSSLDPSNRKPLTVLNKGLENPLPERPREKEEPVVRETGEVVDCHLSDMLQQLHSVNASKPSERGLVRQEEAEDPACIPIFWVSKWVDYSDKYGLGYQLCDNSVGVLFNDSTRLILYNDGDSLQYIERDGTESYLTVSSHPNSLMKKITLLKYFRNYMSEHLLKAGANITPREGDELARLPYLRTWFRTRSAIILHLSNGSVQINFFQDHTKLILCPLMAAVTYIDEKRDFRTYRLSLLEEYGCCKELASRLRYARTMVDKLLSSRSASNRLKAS
GCN5L2 inh = inhibitors of human GCN5L2 histone acetyltransferase; 0.21% of 390,000 active; Potency, µM (series often up to 58.9 µM), usual class: inhibitors; GCN5L2 HAT assay, ThioGlo1 CoA-SH fluorescence; Q92830
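Fluorescence readout, Ex340nm/Em540nm: ThioGlo1 (50uM final) reacts with free CoA thiol released as 20nM GCN5L2 acetylates H3(1-25) peptide (75uM) using acetyl-CoA (70uM). Compound and enzyme sat 15 min beforehand; 20 min room-temperature reaction.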
VDR inh = vitamin D3 receptor (human) inhibition | P11473 | VDR-SRC2-3 peptide fluorescence polarization, 2 h | Potency, µM, usual class: inhibitors | 0.93% of 400,000 active | AID 504847
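Inhibition of the VDR/SRC2-3 peptide interaction is quantified by fluorescence polarization. Compounds (23 nl, pintool) incubate with the reagents for 2 hours at ambient room temperature.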
Hits are given with their value; i = inactive; ? = inconclusive; nt = no result shown; [ ] = remark or other dose. Calls come from the whole dose curve; as a rule, active = well fitted curve in the direction sought with a large enough effect; inconclusive = small, poorly fitted or top-dose-only effect, or another doubt; inactive = no such curve, though single readings can be large; an effect the other way counts as inactive or inconclusive.

SMILES	TDP1 cell CPT	TDP1 inh	DT40 TDP1 no CPT	PLK1 PBD block	GCN5L2 inh	VDR inh
Cc1cccc(C)c1NC(=O)c1oc2ccc3c(c2c1C)C(=O)CC(C)(C)O3	16.4µM	i	?	nt	i	i
Cn1nc(C(=O)N2CCN(C(c3ccccc3)c3ccccc3)CC2)c2ccccc2c1=O	23µM	i	?	i	?	i
CN(C)CCCN(C(=O)c1ccc(S(=O)(=O)N(C)C)cc1)c1nc2cc3c(cc2s1)OCO3	?	i	?	i	i	i
Cc1ccc(-c2onc(C)c2C)cc1S(=O)(=O)N1c2ccccc2CC1C (stereo not drawn)	?	i	16µM	nt	i	i
Cc1cc(NC(=O)COC(=O)[C@@H]2CCCN2C(=O)c2cccs2)no1	i	nt	i	i	nt	i
O=C(Nc1n[nH]c(=S)s1)c1ccco1	i	nt	i	?	31.6µM	i
O=C1NC(=O)/C(=C\c2ccc(OCc3ccccc3)cc2)S1	i	nt	i	i	i	i
O=C(NCCCc1nc2ccccc2n1Cc1cccc(Cl)c1)c1ccco1	16µM	i	23µM	nt	i	i
Oc1cccc(Nc2nc(-c3ccccc3Cl)nc3ccccc23)c1	16µM	nt	13µM	i	i	i
CC(CN1C(C)CCCC1C)OC(=O)c1ccc(F)cc1 (stereo not drawn)	i	nt	i	i	i	i
Cc1ccc([N+](=O)[O-])cc1NCC(=O)NN	i	i	i	i	i	i
COc1cc(C(C(=O)NC2CCCCC2)N(Cc2cccs2)C(=O)Cc2c[nH]c3ccccc23)cc(OC)c1OC (stereo not drawn)	23µM	i	21µM	i	i	i
C[C@H](CO)N1C[C@H](C)[C@@H](CN(C)S(=O)(=O)c2ccc(F)cc2)Oc2c(NS(=O)(=O)c3ccc(F)cc3)cccc2C1=O	?	i	i	i	i	i
CNC(=O)c1c(NC(=O)c2cc(=O)c3cc(C)c(C)cc3o2)sc2c1CCCC2	i	i	i	nt	i	i
C=C(C)C(O)/C=C/C=C/c1ccccc1 (stereo not drawn)	nt	i[21 µM]	nt	nt	nt	nt
Cc1nc(NCCc2ccccc2)c2oc3ccccc3c2n1	8.2µM	i	9.2µM	i	i	i
CCn1c(CCNC(=O)c2cccs2)nnc1SCC(=O)Nc1nc(-c2ccccc2)cs1	16µM	i	10µM	i	i	i
CCc1ccc(OCCCn2c(CCNC(=O)C3CCCCC3)nc3ccccc32)cc1	?	i	i	nt	nt	i
Cc1ccc(CNC(=O)CN2C(=O)COc3ccc(S(=O)(=O)N4CCC(C)CC4)cc32)cc1	?	i	i	nt	i	i
CCCOCc1ccc(O)c2ncccc12	0.82µM	nt	0.581µM	i	i	i
O=C1c2ccccc2-n2c1nc1ccccc1c2=O	1.3µM	i	1.3µM	i	i	i
Cc1ccc(-n2c(=O)c3c4c(sc3n(Cc3ccccc3C)c2=O)CCC4)cc1C	i	i	i	nt	i	i
O=C(N/N=C/c1ccc2c(c1)OCO2)c1cccnc1	i	i	i	i	i	i
CCOC(=O)c1ccc(N2C(=O)c3n[nH]c(C)c3C2c2ccc(C(C)(C)C)cc2)cc1 (stereo not drawn)	i	i	?	nt	i	i
NCc1ccccc1CC(=O)N[C@@H]1C(=O)N2C(C(=O)O)=C(CSc3nnnn3CC(=O)O)CS[C@H]12	i	nt	i	nt	nt	nt
SMILES	TDP1 cell CPT	TDP1 inh	DT40 TDP1 no CPT	PLK1 PBD block	GCN5L2 inh	VDR inh
O=C(COc1ccccc1)Nc1nc2cc3c(cc2s1)OCO3	?	nt	i	i	nt	i
Cc1ccc(CN(C)C(=O)c2ccccc2NC(=O)c2ccccc2)o1	?	i	i	i	i	i
Cc1ccccc1OCCCC(=O)Nc1ccc(S(=O)(=O)Nc2onc(C)c2C)cc1	i	nt	i	i	i	i
COc1cccc(/C=N/NC(=O)c2cc3c(OC)cccc3[nH]2)c1OC	i	i	7.31µM	i	i	i
COc1ccccc1/C=C\C(=O)NCC(=O)N/N=C/c1ccc(O)cc1O	?	nt	?	i	i	i
C[C@H]1CN([C@@H](C)CO)C(=O)c2cc(Br)cnc2O[C@H]1CN(C)C(=O)C1CC1	i	nt	i	i	nt	nt
CCOc1ccc(C(c2c(C)[nH][nH]c2=O)c2c(C)[nH][nH]c2=O)cc1OC	i	i	i	?	i	i
NNC(=O)c1cccc(S(=O)(=O)Nc2cccc(C(F)(F)F)c2)c1	i	i	i	i	i	i
COc1ccccc1N(CC(=O)N1CCCCCC1)S(=O)(=O)c1ccc(C)cc1	?	i	?	i	i	i
COc1ccc(C)cc1-n1nnnc1SCc1nc(N)nc(N(C)C)n1	4.61µM	nt	6.51µM	i	nt	nt
O=S1(=O)CC(N2CCN(Cc3ccccc3F)CC2)CN1Cc1cn(Cc2ccc(Cl)cc2)nn1 (stereo not drawn)	18.4µM	nt	13µM	i	nt	nt
CC12CCC(=O)C=C1CCC1C2C(O)CC2(C)C1CCC2(O)C(=O)CO (stereo not drawn)	i	nt	?	i	i	i
Cc1ccc(NS(=O)(=O)c2cccc(F)c2)cc1C	nt	i	nt	nt	nt	nt
CCN1CCOC(=O)C1CC(=O)Nc1ccc(C(C)=O)cc1 (stereo not drawn)	20.6µM	i	10.3µM	nt	i	i
CC(=O)Nc1ccc(-c2ccnc3c2CC(C)(C(=O)Nc2ccc(Cl)c(C(F)(F)F)c2)O3)cc1 (stereo not drawn)	15µM	nt	23µM	i	nt	nt
O=C(CSc1ncn[nH]1)c1ccco1	i	nt	i	29.9µM	i	i
COc1ccc(C(=O)/C=C/C(=O)N(Cc2ccc3c(c2)OCO3)C(C(=O)NC2CCCCC2)c2ccncc2)c(O)c1 (stereo not drawn)	?	i	23µM	i	i	i
COc1ccc(-n2nc(C(=O)Nc3ccc(Cl)cn3)c3c4ccccc4n(C)c3c2=O)cc1Cl	i	i	i	nt	i	i
Cc1noc(C)c1C(=O)OCC(=O)Nc1ccccc1Oc1ccccc1	?	i	i	i	i	i
Cc1cccc(C)c1NC(=O)CSc1nnc(CCCCCNC(=O)OC(C)(C)C)o1	14.6µM	i	13µM	i	i	i
